4-MU autofl – compound fluoresces in the 4-MU spectral region; compound autofluorescence, 340/450 nm, 4-MU equivalents; hits give high values; 11% of 59,000 active; max dye-equivalent concentration, M; in the data active = max dye-equivalent concentration above about 10 nM; inconclusive = mostly about 1.1 nM to 9.6 nM
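Intrinsic fluorescence at 340/450 nm (ex/em) was read after 15 min at room temperature in pH 8.0, 100 mM Tris. Each compound concentration expressed as 4-MU-equivalent concentration from a six-point 4-MU standard series on each plate.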
HSD17B inhib – HSD17B dehydrogenase inhibition. AID 893. Potency, µM (highest dose often 57.1 µM), inactives show at the highest dose activity change, negative = inhibition, most hits filed as inhibitors. Q99714. 7.6% of 75,000 active. recombinant HSD17B10, NADH fluorescence kinetic;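 note: the protocol describes HADH2 (HSD17B10) and not the HSD17B4 of the title; potency is the fitted concentration of half-maximal effect; % is set by controls: 0 for no effect and ±100 for the full control effect; nearly all actives have a fitted effect of over 70% in size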
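Activity followed as NADH fluorescence increase (ex 360, em 450 nm) every 30 seconds for 4 min, using final 90 uM beta-hydroxybutyryl CoA and 1 mM NAD+. Recombinant His-tagged enzyme, 20 nM, pH 9.0 Tris buffer, 15 min compound preincubation.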
HADH2 inhib – blocks human hydroxyacyl-CoA dehydrogenase type II; Potency, µM (titrated, usually from 57.1 µM), for the others: at the top dose activity change, negative = inhibition, most hits filed as inhibitors; recombinant HADH2, NADH fluorescence, beta-hydroxybutyryl-CoA; 3.4% of 73,000 active; Q99714; AID 886; note: potency is the fitted concentration of half-maximal effect; % is set by controls: 0 for no effect and ±100 for the full control effect; nearly all actives have a fitted effect of over 60% in size
Target sequence (Q99714 whole entry, looked up, one chain of several): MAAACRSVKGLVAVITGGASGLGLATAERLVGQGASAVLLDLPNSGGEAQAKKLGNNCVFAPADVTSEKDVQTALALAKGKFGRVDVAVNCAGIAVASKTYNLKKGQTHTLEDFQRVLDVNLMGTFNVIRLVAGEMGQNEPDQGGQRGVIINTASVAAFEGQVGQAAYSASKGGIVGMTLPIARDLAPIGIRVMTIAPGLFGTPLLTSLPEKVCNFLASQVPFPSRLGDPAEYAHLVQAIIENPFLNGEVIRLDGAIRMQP
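E. coli-expressed His-tagged HADH2 tested at 20 nM in alkaline Tris buffer (pH 9.0); oxidation of 90 uM beta-hydroxybutyryl-CoA with 1 mM NAD+ tracked fluorimetrically for 4 min.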
A350 fluor – compound fluoresces in the Alexa 350 spectral region; Compound autofluorescence, 340/450 nm, Alexa 350 dye-equivalents; hits give high values; max dye-equivalent concentration, M; 11% of 59,000 active; AID 590; in the data active = max dye-equivalent concentration above about 10 nM; inconclusive = mostly about 1.1 nM to 9.6 nM
AID923 – qHTS Assay for Allosteric/Competitive Inhibitors of Caspase-1: Spectroscopic Profiling in AFC Spectral Region | compound fluorescence, AFC spectral region (405/520 nm) | Potency, µM (series often up to 57.5 µM), for inactives: at the top dose fluorescence increase, most hits filed as activators | 1.1% of 75,000 active; note: potency is the fitted concentration of half-maximal effect; 0% is about no effect
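Compound autofluorescence profiled at 405 nm ex/520 nm em during kinetic caspase 1 run (50 nM enzyme, 5 uM Ac-WEHD-AFC, HEPES pH 7.5, 10 mM DTT). Titration up to 57 uM; baseline from regression intercept, normalized to AFC standard curve.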
Numbers without * were called inactive; [ ] = remark or other dose. Only some compounds are listed: those with a hit (about 13% of all), similar ones and a draw of the others. Unless noted, calls come from the whole dose curve; as a rule, active = well fitted curve in the direction sought with a large enough effect; inconclusive = small, poorly fitted or top-dose-only effect, or another doubt; inactive = no such curve, though single readings can be large; an effect the other way counts as inactive or inconclusive.

Screening O=S(=O)(c1cccs1)N1CN(CC2CCCO2)c2nc3ccccc3nc21 (stereo not given) returned 4-MU autofl 2.8e-08M*, HSD17B inhib inconclusive, HADH2 inhib inconclusive, A350 fluor 3.9e-08M* and AID923 2%.
`COCCNC(=O)c1c(N)sc2c1CCCC2` gave 4-MU autofl 3.1e-08M*, HSD17B inhib inconclusive, HADH2 inhib inconclusive, A350 fluor 4.3e-08M* and AID923 9%.
For CC(CC1C(C#N)=C(N)OC2=C1C(=O)CCC2)c1ccccc1 (stereo not given) the results were HSD17B inhib 5%, HADH2 inhib 0% and AID923 -2%.
Screening Nc1nonc1-c1noc(-c2ccccc2)n1 returned 4-MU autofl 1.1e-08M* and A350 fluor 1.4e-08M*.
For COc1ccc(Cn2c3nc4ccccc4nc3c3c(=O)n(Cc4ccco4)cnc32)cc1 the results were 4-MU autofl 3.2e-08M*, HSD17B inhib 16µM*, HADH2 inhib inconclusive, A350 fluor 4e-08M* and AID923 16%.
CC(=O)NCCNc1cc(-c2ccccc2C)ncn1 was read as 4-MU autofl 1e-08M*, HSD17B inhib 0%, HADH2 inhib -2%, A350 fluor 1.3e-08M* and AID923 -1%.
`O=C(c1ccco1)N1CCC2(CCCN(Cc3ccccc3)C2)CC1` gave 4-MU autofl inactive, HSD17B inhib 5%, HADH2 inhib 6%, A350 fluor inactive and AID923 -1%.
COc1ccccc1N(C(=O)c1snc(C(N)=O)c1N)C(C(=O)NC1CCCC1)c1ccco1 (stereo not given) was read as 4-MU autofl 3.1e-07M*, HSD17B inhib 32µM*, HADH2 inhib -22%, A350 fluor 4.7e-07M* and AID923 13%.
Screening NC(=O)c1ncn([C@H]2O[C@@H](CO)[C@@H](O)[C@@H]2O)n1 returned 4-MU autofl inactive, HSD17B inhib -3%[25.6 µM], HADH2 inhib -3%[25.6 µM], A350 fluor inactive and AID923 -1%[25.7 µM].
`Nc1sc2c(c1C(=O)NC1CCS(=O)(=O)C1)CCC2` (stereo not given) gave 4-MU autofl inactive, HSD17B inhib -15%, HADH2 inhib 1.6µM*, A350 fluor inconclusive and AID923 11%.
Screening CCOC(=O)c1c(CN2CCN(C)CC2)oc2ccc(OC)cc12 returned 4-MU autofl inactive, HSD17B inhib -24%, HADH2 inhib 5%, A350 fluor inactive and AID923 1%.
COc1ccc(Oc2ncc3nc(C)c(=O)n(C4CC4)c3n2)cc1 was read as 4-MU autofl inactive, HSD17B inhib 4%, HADH2 inhib -10%, A350 fluor inactive and AID923 5%.
Cc1ccc(C)n1-c1ccc(C(=O)N2CCOCC2)cc1 was read as 4-MU autofl inactive, HSD17B inhib -12%, HADH2 inhib -4%, A350 fluor inactive and AID923 -2%.
For Cc1c(C(=O)O)nc(/C=C\C(=O)O)[nH]c1=O the results were 4-MU autofl inactive, HSD17B inhib -1%[11.4 µM], HADH2 inhib 4%[11.4 µM], A350 fluor inactive and AID923 -2%[11.5 µM].
Screening COc1ccc(OC)c(C2C3=C(CCCC3=O)Nc3nc4ccccc4n32)c1 (stereo not given) returned 4-MU autofl 3.4e-08M*, HSD17B inhib -19%, HADH2 inhib 0%, A350 fluor 3.3e-08M* and AID923 0%.
Screening Cc1cccc(-n2cnc3c(c2=O)c2nc4ccccc4nc2n3Cc2ccco2)c1 returned 4-MU autofl 2e-07M*, HSD17B inhib 32µM*, HADH2 inhib 94%, A350 fluor 3.2e-07M* and AID923 9%.
Screening Nc1ncnc2c1ncn2[C@H]1O[C@@H](C(=O)OCCO)[C@@H](O)[C@H]1O returned 4-MU autofl inactive, HSD17B inhib 2%[11.4 µM], HADH2 inhib 4%[11.4 µM], A350 fluor inactive and AID923 1%[11.5 µM].
`COC(=O)c1nc2n(n1)C(c1cccc(Cl)c1)C1=C(CCCC1=O)N2` (stereo not given) gave HSD17B inhib 37%, HADH2 inhib -2% and AID923 0%.
Screening CCOc1ncccc1C(=O)OCC(=O)Nc1cc(C(=O)OC)ccc1C(=O)OC returned 4-MU autofl inactive, HSD17B inhib 17%, HADH2 inhib -1%, A350 fluor inactive and AID923 0%.
CCCCCCCCC was read as HSD17B inhib 6%, HADH2 inhib -8% and AID923 0%.
For CCOC(=O)c1[nH]c(=O)c2ccccc2c1O the results were 4-MU autofl 3.1e-08M*, HSD17B inhib -9%, HADH2 inhib 3%, A350 fluor 2.7e-08M* and AID923 2%.
